# Assay results: PubChem BioAssay (NCATS)
# Values joined by “and” are separate entries in the source; they are usually repeats but may differ in a detail not shown here. Identical values can stand only once. Records with an inconclusive call do not appear. Where a call stands in place of a potency, no number is given. Active and inactive are the calls of the source. Unless noted, calls follow the shape of the dose curve; as a rule, active = well fitted curve in the direction sought with a large enough effect; inconclusive = small, poorly fitted or top-dose-only effect, or another doubt; inactive = no such curve, though single readings can be large; an effect the other way counts as inactive or inconclusive.
# Assays:
# [1] = S16 Schwann cell PMP22 intronic element beta-lactamase assay (AID 624044; calls by dose curve; also: nearly all actives have a fitted effect of over 15% in size); conditions: S16 rat Schwann cells, PMP22 element beta-lactamase FRET, 24 h; series mostly up to 17.1 µM
# Outline: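 Rat S16 Schwann cells with beta-Lac driven by a PMP22 intronic element, compound-treated 24 h at 37 °C. LiveBLAzer FRET B/G read: 460 nm normalized to potassium clavulanate vs DMSO; 535 nm FRET as viability; concentration-effect curves classified.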
# [2] = test system: CP297; test: qHTS profiling for inhibitors of Plasmodium falciparum proliferation (AID 504749); also: nearly all actives have a fitted effect of over 60% in size; also: potency is read from the fitted curve at half-maximal effect; conditions: P. falciparum in erythrocytes, SYBR Green DNA, 72 h; series mostly up to 12.8 µM
# Outline: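 P. falciparum-infected erythrocytes (0.3% parasitemia, 2.5% hematocrit) incubated with compound 72 h at 37 C, 5% CO2. Parasite DNA detected by SYBR Green after lysis, overnight at room temperature; normalised to 0.29 uM artemisinin and DMSO.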
# [3] = target: Tyrosyl-DNA phosphodiesterase 1 (Homo sapiens) (UniProt Q9NUW8); test: Confirmation Assay for Inhibitors of Tyrosyl-DNA Phosphodiesterase (TDP1) (AID 489007); conditions: recombinant human TDP1 enzymatic activity, dose-response; also: potency is read from the fitted curve at half-maximal effect; nearly all actives have a fitted effect of over 40% in size
# Outline: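 Recombinant human Tdp1 (1 nM final), expressed in E. coli, preincubated 15 min with compound. Then 15 nM 5'-biotin/3'-phosphotyrosine-FITC DNA substrate added for 5 min at room temperature. AlphaScreen beads (10 ug/ml) added for 10 min; cleavage gives signal loss.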
# [4] = target: Cytochrome P450 2C9 (Homo sapiens) (UniProt P11712); test: qHTS Assay for Inhibitors and Substrates of Cytochrome P450 2C9 (AID 883); conditions: recombinant CYP2C9, luciferin-H luminescence, 60 min; series mostly up to 57.1 µM; also: nearly all actives have a fitted effect of over 60% in size
# Outline: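 Signal: luciferase luminescence reporting luciferin produced by CYP2C9. Conditions: 10nM enzyme, Luciferin-H 100uM at KM, 25mM KPO4, 37C, 60 min NADPH-driven reaction. Reference: 57uM sulphaphenazole as 100% inhibition.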
# [5] = target: Cytochrome P450 2D6 (Homo sapiens) (UniProt P10635); test: qHTS Assay for Inhibitors and Substrates of Cytochrome P450 2D6 (AID 891); conditions: recombinant CYP2D6, luciferin-ME EGE luminescence; series mostly up to 57.1 µM; also: nearly all actives have a fitted effect of over 60% in size; also: potency is read from the fitted curve at half-maximal effect
# Outline: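 Human CYP2D6 (5 nM) with 30 uM Luciferin-ME EGE (at Km) in 100 mM KPO4, compound preincubated 10 min, then NADPH regeneration system for 60 min at room temperature. Luciferin read by luminescence; normalized to 1.43 uM quinidine.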
# [6] = target: Cytochrome P450 2C19 (Homo sapiens) (UniProt P33261); test: qHTS Assay for Inhibitors and Substrates of Cytochrome P450 2C19 (AID 899); conditions: recombinant CYP2C19, luciferin-H EGE luminescence; series mostly up to 57.1 µM; also: nearly all actives have a fitted effect of over 60% in size
# Outline: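 Signal comes from luciferase acting on luciferin released by CYP2C19-mediated hydroxylation of Luciferin-H EGE, 10uM (KM). Assay mix: 5nM enzyme, 50mM KPO4; 60 min at 37C with NADPH regeneration. Data normalized against 57uM ketoconazole.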
# [7] = target: Muscarinic acetylcholine receptor M1 (Rattus norvegicus) (UniProt P08482); test: qHTS Assay for Antagonists of Acetylcholine Muscarinic M1 Receptor: Kinetic Measurement of Intracellular Calcium Response (AID 943); conditions: M1-expressing cells, kinetic intracellular calcium fluorescence; series mostly up to 35.3 µM; also: nearly all actives have a fitted effect of over 75% in size; also: potency is read from the fitted curve at half-maximal effect
# Outline: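 CHO cells expressing rat M1 receptor, Fluo-4 loaded, preincubated 10 min with compound, then stimulated with EC80 carbachol (100 nM final). Kinetic calcium fluorescence over 4 min; response taken as peak over basal signal.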
# [8] = target: Muscarinic acetylcholine receptor M1 (Rattus norvegicus) (UniProt P08482); test: qHTS Assay for Antagonists of Acetylcholine Muscarinic M1 Receptor: Measurement of IP-One Response (AID 944); conditions: CHO-M1 cells, IP-One HTRF, antagonist mode; series mostly up to 46.1 µM; also: nearly all actives have a fitted effect of over 75% in size
# Outline: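 CHO cells stably expressing rat M1, pretreated 10 min with compound, then stimulated 30 min with carbachol at EC80 (200 nM) in LiCl-containing buffer pH 7.4; IP1 accumulation read by HTRF competition (665/620 nm).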
# [9] = qHTS Assay for Identification of Small Molecule Antagonists for Thrombopoietin (TPO) Signaling Pathway (AID 918); conditions: TPO-dependent cell signaling reporter, antagonist mode
# Outline: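 Murine Ba/F3 cells expressing human TPO receptor and a Glycoprotein IIb promoter-luciferase reporter, IL-3-starved overnight, treated with compound plus TPO at EC50 (26 pM final). After 24 h at 37 C, luminescence read to detect inhibitors.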
# [10] = target: Pyruvate kinase PKM (Homo sapiens) (UniProt P14618); test: qHTS Assay for Inhibitors of Human Muscle Pyruvate Kinase (AID 958); conditions: purified human PKM enzyme activity; series mostly up to 57.5 µM
# Outline: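 Human PKM2 activity is measured as ATP generation, detected by luciferase-coupled luminescence. The enzyme (0.1 nM) acts on 0.5 mM PEP and 0.1 mM ADP for 1 h at ambient temperature; data are normalized to uninhibited and full-inhibition wells.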
# [11] = qHTS Assay for Identification of Small Molecule Antagonists for NFkB Signaling Pathway (AID 895; active = well fitted inhibition curve with a large enough effect in the signal ratio, with a control signal flat, not every such curve was filed as active; the % refers to the signal ratio); conditions: NFkB beta-lactamase reporter cells, FRET ratio 460/530, stimulated with 10 pM TNF alpha; series mostly up to 38.3 µM
# Outline: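 ME-180 NFkB-bla cells (beta-lactamase under NFkB response element), plated overnight, treated with compound then 10 pM TNF alpha (about EC50) for 5 hrs at 37 C. LiveBLAzer FRET read at 460/530 nm emission, 405 nm excitation.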
# Cytochrome P450 2C9 (Homo sapiens), sequence (P11712 whole entry, looked up): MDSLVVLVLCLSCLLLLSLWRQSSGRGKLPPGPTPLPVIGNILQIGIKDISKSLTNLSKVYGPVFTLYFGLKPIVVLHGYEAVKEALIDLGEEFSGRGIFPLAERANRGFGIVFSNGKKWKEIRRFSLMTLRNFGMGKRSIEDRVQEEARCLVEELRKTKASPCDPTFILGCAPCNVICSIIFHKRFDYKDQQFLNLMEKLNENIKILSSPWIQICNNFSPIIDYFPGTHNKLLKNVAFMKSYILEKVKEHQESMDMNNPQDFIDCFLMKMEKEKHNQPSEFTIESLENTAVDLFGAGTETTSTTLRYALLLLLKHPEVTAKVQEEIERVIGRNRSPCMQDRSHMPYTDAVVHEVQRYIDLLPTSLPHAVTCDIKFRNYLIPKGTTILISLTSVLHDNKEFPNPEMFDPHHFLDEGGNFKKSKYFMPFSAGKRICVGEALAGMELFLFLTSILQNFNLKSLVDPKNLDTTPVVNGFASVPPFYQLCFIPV
# Muscarinic acetylcholine receptor M1 (Rattus norvegicus), sequence (P08482 whole entry, looked up): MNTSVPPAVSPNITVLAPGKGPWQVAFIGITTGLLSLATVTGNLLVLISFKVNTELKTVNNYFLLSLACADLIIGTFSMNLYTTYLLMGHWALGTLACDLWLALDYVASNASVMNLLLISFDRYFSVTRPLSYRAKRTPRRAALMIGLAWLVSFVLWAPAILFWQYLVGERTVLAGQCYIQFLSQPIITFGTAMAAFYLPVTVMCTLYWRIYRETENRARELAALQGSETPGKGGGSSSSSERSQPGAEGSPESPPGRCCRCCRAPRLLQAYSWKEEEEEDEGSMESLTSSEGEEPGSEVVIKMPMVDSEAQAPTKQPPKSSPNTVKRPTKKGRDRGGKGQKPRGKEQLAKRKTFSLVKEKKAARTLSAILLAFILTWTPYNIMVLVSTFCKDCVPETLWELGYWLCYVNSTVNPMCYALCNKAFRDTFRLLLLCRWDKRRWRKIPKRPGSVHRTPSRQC
# Cytochrome P450 2D6 (Homo sapiens), sequence (P10635 whole entry, looked up): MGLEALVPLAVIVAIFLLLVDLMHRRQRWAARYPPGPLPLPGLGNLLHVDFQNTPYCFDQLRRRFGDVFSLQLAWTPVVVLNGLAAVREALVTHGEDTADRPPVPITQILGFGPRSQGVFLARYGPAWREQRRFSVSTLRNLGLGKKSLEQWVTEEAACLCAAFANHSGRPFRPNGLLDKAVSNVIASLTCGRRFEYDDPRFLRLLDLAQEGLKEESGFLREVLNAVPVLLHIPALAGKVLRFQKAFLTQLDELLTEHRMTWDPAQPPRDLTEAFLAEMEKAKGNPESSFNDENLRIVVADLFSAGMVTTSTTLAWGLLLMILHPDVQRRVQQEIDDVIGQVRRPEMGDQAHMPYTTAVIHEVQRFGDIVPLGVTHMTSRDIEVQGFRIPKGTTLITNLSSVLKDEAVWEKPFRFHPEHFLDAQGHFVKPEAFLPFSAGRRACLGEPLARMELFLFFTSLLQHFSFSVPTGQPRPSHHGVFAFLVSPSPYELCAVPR
# Cytochrome P450 2C19 (Homo sapiens), sequence (P33261 whole entry, looked up): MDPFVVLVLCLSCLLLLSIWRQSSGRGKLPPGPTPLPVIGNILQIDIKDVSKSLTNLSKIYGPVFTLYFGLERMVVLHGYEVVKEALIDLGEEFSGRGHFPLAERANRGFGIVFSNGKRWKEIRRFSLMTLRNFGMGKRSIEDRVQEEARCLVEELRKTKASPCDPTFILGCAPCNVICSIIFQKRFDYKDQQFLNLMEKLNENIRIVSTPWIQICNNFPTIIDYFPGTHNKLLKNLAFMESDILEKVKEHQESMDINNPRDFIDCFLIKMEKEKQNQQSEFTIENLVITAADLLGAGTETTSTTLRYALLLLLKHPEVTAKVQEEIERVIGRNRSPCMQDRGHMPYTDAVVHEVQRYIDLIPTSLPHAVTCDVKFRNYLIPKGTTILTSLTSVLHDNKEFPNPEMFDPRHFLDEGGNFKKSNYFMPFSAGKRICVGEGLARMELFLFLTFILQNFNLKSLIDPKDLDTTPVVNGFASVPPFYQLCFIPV
# Tyrosyl-DNA phosphodiesterase 1 (Homo sapiens), sequence (Q9NUW8 whole entry, looked up): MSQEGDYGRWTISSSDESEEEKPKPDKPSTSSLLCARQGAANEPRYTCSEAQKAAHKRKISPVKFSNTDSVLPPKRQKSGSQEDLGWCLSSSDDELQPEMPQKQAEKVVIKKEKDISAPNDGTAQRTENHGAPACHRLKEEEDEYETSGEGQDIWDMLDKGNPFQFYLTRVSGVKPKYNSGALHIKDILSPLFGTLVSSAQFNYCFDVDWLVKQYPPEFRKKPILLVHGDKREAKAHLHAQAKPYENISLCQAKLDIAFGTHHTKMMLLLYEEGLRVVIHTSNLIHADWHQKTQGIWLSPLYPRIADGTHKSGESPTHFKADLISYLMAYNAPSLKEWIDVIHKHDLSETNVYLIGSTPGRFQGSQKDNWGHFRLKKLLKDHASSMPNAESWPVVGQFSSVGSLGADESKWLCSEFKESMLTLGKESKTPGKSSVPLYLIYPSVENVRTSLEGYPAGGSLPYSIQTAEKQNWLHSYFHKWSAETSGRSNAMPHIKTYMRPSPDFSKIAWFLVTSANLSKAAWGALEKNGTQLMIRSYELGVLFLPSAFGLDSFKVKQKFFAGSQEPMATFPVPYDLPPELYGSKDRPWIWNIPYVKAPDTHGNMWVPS
# Pyruvate kinase PKM (Homo sapiens), sequence (P14618 whole entry, looked up): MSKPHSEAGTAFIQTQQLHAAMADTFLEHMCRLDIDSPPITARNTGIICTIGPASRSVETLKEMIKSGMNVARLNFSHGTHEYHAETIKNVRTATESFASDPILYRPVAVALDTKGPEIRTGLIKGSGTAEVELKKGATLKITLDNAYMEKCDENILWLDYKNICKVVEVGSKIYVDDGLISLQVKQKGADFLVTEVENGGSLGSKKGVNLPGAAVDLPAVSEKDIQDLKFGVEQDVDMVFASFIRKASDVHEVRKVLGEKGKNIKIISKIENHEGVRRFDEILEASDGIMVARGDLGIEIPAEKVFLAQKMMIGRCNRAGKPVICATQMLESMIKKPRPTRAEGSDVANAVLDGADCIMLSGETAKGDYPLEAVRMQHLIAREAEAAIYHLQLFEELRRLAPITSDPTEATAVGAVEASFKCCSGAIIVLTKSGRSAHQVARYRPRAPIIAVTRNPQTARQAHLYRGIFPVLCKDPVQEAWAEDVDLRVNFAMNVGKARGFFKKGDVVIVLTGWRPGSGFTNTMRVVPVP
compound,measurement,setting,value
CC(=O)N(CC(O)CN(C(C)=O)c1c(I)c(C(=O)NC[C@@H](O)CO)c(I)c(C(=O)NC[C@@H](O)CO)c1I)c1c(I)c(C(=O)NC[C@@H](O)CO)c(I)c(C(=O)NC[C@@H](O)CO)c1I,outcome,[1],inactive
same,Potency,[2],inactive
O=c1[nH]c(=O)n([C@@H]2C[C@H](O)[C@H](CO)O2)cc1I,outcome,[1],inactive
same,Potency,[2],inactive
CN(C)[C@H]1C(=O)C(C(=O)NCN2CCCC2)=C(O)[C@]2(O)C(=O)C3=C(O)c4c(O)cccc4[C@@](C)(O)[C@H]3C[C@@H]12,Potency,[3],8.91 µM (active)
same,outcome,[1],inactive
same,Potency,[2],inactive
CCN(CC)CC#CCOC(=O)[C@@](O)(c1ccccc1)C1CCCCC1,outcome,[1],inactive
NC(N)=NC[C@@H]1COC2(CCCCC2)O1,outcome,[1],inactive
same,Potency,[2],inactive
CC(C)(O/N=C(\C(=O)N[C@@H]1C(=O)N2C(C(=O)[O-])=C(C[n+]3ccccc3)CS[C@@H]12)c1csc(N)n1)C(=O)O,Potency,[2],inactive
COc1cc(=O)n(C)c2c(OC[C@@H](O)C(C)(C)O)cccc12,Potency,[4],inactive
same,Potency,[5],inactive
same,Potency,[6],inactive
same,Potency,[7],inactive
same,Potency,[8],inactive
NC(=O)OC[C@H](O)COc1ccc(Cl)cc1,outcome,[1],inactive
same,Potency,[2],inactive
CCN(CC)CCC[C@H](C)Nc1ccnc2cc(Cl)ccc12,Potency,[7],5.01 µM (active)
same,outcome,[1],inactive
O=C(O)/C=C\c1ccc(O)c(O)c1,Potency,[4],inactive
same,Potency,[5],inactive
same,Potency,[6],inactive
NS(=O)(=O)c1cc([C@@]2(O)NC(=O)c3ccccc32)ccc1Cl,outcome,[1],inactive
same,Potency,[2],inactive
CCN(CC)CCC[C@H](C)Nc1c2ccc(Cl)cc2nc2ccc(OC)cc12,Potency,[5],199 nM (active) and 126 nM (active)
same,Potency,[9],10 µM (active)
same,outcome,[1],inactive
same,Potency,[2],0.536 µM (active)
CCC[C@H]1C(=O)N2C(N(C)C)=Nc3ccc(C)cc3N2C1=O,outcome,[1],inactive
same,Potency,[2],inactive
CN(N=O)C(=O)N[C@H]1[C@@H](O)[C@H](O)[C@H](CO)O[C@@H]1O,Potency,[2],inactive
CN1CCc2cccc3c2[C@@H]1Cc1ccc(O)c(O)c1-3,Potency,[5],inactive
same,Potency,[9],12.6 µM (active)
same,Potency,[8],inactive
same,outcome,[10],inactive
CN1Cc2c(N)cccc2[C@H](c2ccccc2)C1,Potency,[5],6.31 µM (active)
same,Potency,[8],inactive
COCCc1ccc(OC[C@H](O)CNC(C)C)cc1,Potency,[11],inactive
same,outcome,[1],inactive
same,Potency,[2],inactive
CO[C@H]1C[C@@H](O[C@@H]2[C@H](C)[C@H](O[C@@H]3O[C@@H](C)C[C@@H](N(C)C)[C@@H]3O)[C@H](C)C[C@]3(CO3)C(=O)[C@H](C)[C@H](O)[C@H](C)[C@H](C)OC(=O)[C@@H]2C)O[C@@H](C)[C@H]1O,outcome,[1],inactive
same,Potency,[2],inactive
COc1ccccc1OC[C@H](O)COC(N)=O,outcome,[1],inactive
same,Potency,[2],inactive
